# Measurements reported in PubChem BioAssay (NCI).
# “And” between values parts separate entries of the source, which are not always exact repeats. Identical values can stand only once. The panel holds about 83,000 compounds, 20% with a hit somewhere; the sample as a whole holds those more often.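 Each cell line was grown in a 96-well plate and treated with one concentration of compound for 48 hours. Values below 10 were considered active.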 The source made the active and inactive calls.
# Columns and labels:
# Test in all cases: NCI-60 one-dose screen, 48 h (100 = growth as untreated, 0 = no growth, -100 = all killed)
# Conditions in all cases: 10 µM unless noted
# DU-145 prostate = system: DU-145 prostate
# K-562 leukemia = system: K-562 leukemia
# MALME-3M melanoma = system: MALME-3M melanoma
# MDA-MB-231 breast = system: MDA-MB-231 breast
# RXF 393 renal = system: RXF 393 renal
# SF-268 CNS = system: SF-268 CNS
# SF-295 CNS = system: SF-295 CNS
# SF-539 CNS = system: SF-539 CNS
# UACC-257 melanoma = system: UACC-257 melanoma
# M14 melanoma = system: M14 melanoma
# HCT-15 colon = system: HCT-15 colon
# HT29 colon = system: HT29 colon
# SNB-75 CNS = system: SNB-75 CNS
# SNB-19 CNS = system: SNB-19 CNS
# U251 CNS = system: U251 CNS
# PC-3 prostate = system: PC-3 prostate
# SK-MEL-5 melanoma = system: SK-MEL-5 melanoma
# UACC-62 melanoma = system: UACC-62 melanoma
# LOX IMVI melanoma = system: LOX IMVI melanoma
# SK-MEL-28 melanoma = system: SK-MEL-28 melanoma
Structure (SMILES),growth (DU-145 prostate),growth (K-562 leukemia),growth (MALME-3M melanoma),growth (MDA-MB-231 breast),growth (RXF 393 renal),growth (SF-268 CNS),growth (SF-295 CNS),growth (SF-539 CNS),growth (UACC-257 melanoma),growth (M14 melanoma),growth (HCT-15 colon),growth (HT29 colon),growth (SNB-75 CNS),growth (SNB-19 CNS),growth (U251 CNS),growth (PC-3 prostate),growth (SK-MEL-5 melanoma),growth (UACC-62 melanoma),growth (LOX IMVI melanoma),growth (SK-MEL-28 melanoma)
NC(=S)N/N=C\c1nccc2c(C(F)(F)C(F)(F)C(F)(F)F)cccc12,1.56% (active),4.7% (active),-3.69% (active),36.9% (inactive),-11.7% (active),13% (inactive),7.4% (active),-10.3% (active),-18.2% (active),-19.2% (active),28.2% (inactive),8.84% (active),20.2% (inactive),21.8% (inactive),-9.91% (active),9.51% (active),-54.7% (active),-39.8% (active),4.13% (active),25.2% (inactive)
COC(=O)c1nc(=S)[nH]c(C(=O)OC)c1C(=O)c1ccccn1,39.5% (inactive),17.7% (inactive),30.7% (inactive),33.6% (inactive),43.2% (inactive),34.3% (inactive),-1.15% (active),15.6% (inactive),75.7% (inactive),17.9% (inactive),16.8% (inactive),34.5% (inactive),57.2% (inactive),43.1% (inactive),31% (inactive),31.1% (inactive),-26.2% (active),11.9% (inactive),10.2% (inactive),38.1% (inactive)
CCCCCCCCCCCCCCCCCCOP(=O)([O-])OC1CC[N+](C)(C)CC1,54.2% (inactive) and 25.3% (inactive),30.3% (inactive) and 20.7% (inactive),69.7% (inactive) and 16.3% (inactive),11% (inactive) and -10.4% (active),-49% (active) and 41.2% (inactive),38.9% (inactive) and 13.7% (inactive),19.5% (inactive) and 0.462% (active),36.3% (inactive) and 4.21% (active),45.4% (inactive) and 19% (inactive),-33.9% (active) and -72.8% (active),-50% (active) and -67.9% (active),2.35% (active) and -29.9% (active),10.6% (inactive) and -41.7% (active),-29.2% (active) and -65.1% (active),-35.1% (active) and -68.1% (active),-50.8% (active) and -75.1% (active),38.7% (inactive) and 20% (inactive),25.3% (inactive) and 37.2% (inactive),11.4% (inactive) and -3.66% (active),57.3% (inactive)
Cc1cc2nc(CS)[nH]c2cc1C,93.9% (inactive),76.8% (inactive),95.7% (inactive),99% (inactive),76.9% (inactive),103% (inactive),102% (inactive),94.6% (inactive),101% (inactive),89.9% (inactive),101% (inactive),89.9% (inactive),75.5% (inactive),93.3% (inactive),85.1% (inactive),87.4% (inactive),87.7% (inactive),84.4% (inactive),88% (inactive),89.5% (inactive)
CN(C)C(=O)SC1=C(c2c(Cl)cccc2Cl)C(=O)c2ccccc21,-8.29% (active),-8.92% (active),-69.7% (active),80.6% (inactive),-27.5% (active),13.3% (inactive),103% (inactive),91.1% (inactive),48.8% (inactive),23.2% (inactive),-22.4% (active),-35.3% (active),49.3% (inactive),97.4% (inactive),90% (inactive),77% (inactive),40.1% (inactive),26.7% (inactive),-48% (active),-34.1% (active)
Oc1c(Cl)c2ccccc2c2ccccc12,102% (inactive),-12.5% (active),123% (inactive),95.5% (inactive),116% (inactive),104% (inactive),120% (inactive),107% (inactive),103% (inactive),108% (inactive),112% (inactive),103% (inactive),88.2% (inactive),99.1% (inactive),113% (inactive),97.5% (inactive),101% (inactive),107% (inactive),,
N[C@H](C(=O)O)[C@@H]1CC(Cl)=NO1,37.7% [20 µM] (inactive),20% [20 µM] (inactive),33.5% [20 µM] (inactive),43.4% [20 µM] (inactive),48.7% [20 µM] (inactive),25.5% [20 µM] (inactive),31.2% [20 µM] (inactive),21.4% [20 µM] (inactive),39.1% [20 µM] (inactive),16.9% [20 µM] (inactive),15.9% [20 µM] (inactive),17.3% [20 µM] (inactive),27.3% [20 µM] (inactive),30.6% [20 µM] (inactive),26.8% [20 µM] (inactive),31% [20 µM] (inactive),11.4% [20 µM] (inactive),22.4% [20 µM] (inactive),13.2% [20 µM] (inactive),34.7% [20 µM] (inactive)
Cc1cc(C(C)(CC(C)C)c2ccc(O)c(C)c2)ccc1O,112% (inactive),97.1% (inactive),109% (inactive),88% (inactive),93% (inactive),104% (inactive),97.8% (inactive),96.6% (inactive),84.8% (inactive),94.2% (inactive),85.5% (inactive),98.7% (inactive),75.8% (inactive),109% (inactive),94.3% (inactive),93.2% (inactive),97.5% (inactive),71.1% (inactive),97% (inactive),114% (inactive)
CN(Cc1cnc2nc(N)nc(N)c2n1)c1ccc(C(=O)NC(CCC(=O)O)C(=O)O)cc1 (stereo not drawn),26.7% (inactive),18.7% (inactive),43.8% (inactive),82.8% (inactive),46.1% (inactive),25.5% (inactive),20% (inactive),22.2% (inactive),53% (inactive),10.9% (inactive),26.4% (inactive),27.6% (inactive),59.6% (inactive),47.2% (inactive),35.7% (inactive),,23.3% (inactive),21.2% (inactive),13.2% (inactive),62.2% (inactive)
Cc1ccc(C(=Nc2ccccc2)N=P(c2ccccc2)(c2ccccc2)c2ccccc2)cc1,-0.576% (active),15.6% (inactive),-67.8% (active),-41% (active),-23.3% (active),-0.449% (active),-93.4% (active),-42.9% (active),-17.3% (active),-79% (active),2.78% (active),2.74% (active),15.6% (inactive),-15.8% (active),-7.18% (active),,-96.6% (active),-78.5% (active),-82.9% (active),
Cc1ccc2nc(C[n+]3ccc4ccccc4c3)ccc2c1,76% (inactive),44.2% (inactive),61.2% (inactive),73.5% (inactive),93.6% (inactive),70.4% (inactive),59% (inactive),71.9% (inactive),24.9% (inactive),45.8% (inactive),99% (inactive),37.3% (inactive),58.9% (inactive),46.5% (inactive),42.1% (inactive),38.5% (inactive),-31.1% (active),69.8% (inactive),68.4% (inactive),63.5% (inactive)
Nc1ncnc2c1ncn2C1OC(CO)C(O)C1O (stereo not drawn),116% (inactive) and 47.5% (inactive) and 106% (inactive),93.5% (inactive) and 26.1% (inactive) and 116% (inactive),147% (inactive) and 107% (inactive) and 128% (inactive),122% (inactive) and 52.5% (inactive) and 113% (inactive),115% (inactive) and 103% (inactive),106% (inactive) and 121% (inactive) and 102% (inactive),105% (inactive) and 104% (inactive) and 100% (inactive),109% (inactive) and 98% (inactive) and 91.5% (inactive),84.9% (inactive) and 124% (inactive) and 105% (inactive),111% (inactive) and 115% (inactive),109% (inactive) and 33.5% (inactive) and 105% (inactive),109% (inactive) and 35.6% (inactive) and 98.4% (inactive),99.1% (inactive) and 50.2% (inactive) and 91.3% (inactive),106% (inactive) and 67.8% (inactive) and 100% (inactive),107% (inactive) and 92.7% (inactive) and 104% (inactive),,107% (inactive) and 103% (inactive) and 102% (inactive),110% (inactive) and 82.7% (inactive) and 101% (inactive),106% (inactive) and 57.2% (inactive) and 94.6% (inactive),
